DRD3 antagonist: D3 dopamine receptor (human) antagonism; AID 652054; 360,000 compounds, 2.5% hits; P35462; max response, negative = inhibition, %; D3R cells, DiscoveRx beta-arrestin luminescence, antagonist mode; stronger effect = lower value; in the data active = max response below about -50%; inconclusive = no clear call, values can overlap the other calls
Target sequence (P35462 whole entry, looked up): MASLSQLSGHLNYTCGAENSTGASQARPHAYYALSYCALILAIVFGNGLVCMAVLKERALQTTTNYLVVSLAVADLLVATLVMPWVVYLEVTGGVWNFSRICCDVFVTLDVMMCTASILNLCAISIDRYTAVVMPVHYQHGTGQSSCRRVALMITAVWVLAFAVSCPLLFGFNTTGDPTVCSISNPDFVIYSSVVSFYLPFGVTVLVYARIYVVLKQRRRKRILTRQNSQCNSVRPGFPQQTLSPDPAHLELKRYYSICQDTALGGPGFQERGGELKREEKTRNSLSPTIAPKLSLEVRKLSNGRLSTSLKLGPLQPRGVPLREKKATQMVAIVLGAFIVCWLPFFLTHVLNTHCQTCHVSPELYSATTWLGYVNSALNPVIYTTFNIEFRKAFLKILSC
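Cells plated overnight at 1500 cells/well, then exposed to library compounds with dopamine controls for 90 minutes at 37 degrees C. DiscoveRx reagent added for 30–60 minutes at room temperature; luminescence read, quantitative HTS format.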
ATXN2 expr inh: ATXN2 expression inhibition. HEK-293 ATXN2-luciferase reporter, luminescence, 24 h. Potency, µM (highest dose often 57 µM), most hits filed as inhibitors. 360,000 compounds, 0.72% hits. AID 1745845; note: nearly all actives have a fitted effect of over 55% in size
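qHTS (up to 57 uM final) was run with 24 h compound exposure of reporter cells at 37 °C. Each well was multiplexed: SteadyGlo luminescence measured ATXN2-luciferase expression after a fluorogenic Gly-Phe-AFC viability readout (25 uM final).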
S2 tox: reduces viability in counter-screen for ATXN expression inhibitors; 400,000 compounds, 0.49% hits; Potency, µM (doses to about 56.7 µM), hits mostly cytotoxic; S2 cells (HEK-293 line with an ATXN2-luciferase reporter) viability, CellTiter-Fluor protease fluorescence, 24 h; note: nearly all actives have a fitted effect of over 40% in size
HepG2 tox-1: HepG2 cytotoxicity, counter-screen for TGF-b inhibitors; HepG2 CAGA-GFP viability, ATP luminescence, 18 h; Potency, µM (top dose mostly 46.1 µM), most hits filed as cytotoxic; 410,000 compounds, 0.76% hits; AID 588856
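HepG2 CAGA-GFP cells (1000/well, DMEM with 1% FBS) received compound, then TGF-beta at 500 pg/mL final, and were incubated 18 hours at 37 degrees C. Viability was read by CellTiter-Glo luminescence. Media-only wells were set as complete cell-killing and DMSO as no toxicity.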
DRD3 agonist: activates the human D3 dopamine receptor; P35462; D3R DiscoveRx beta-arrestin cells, luminescence, 90 min; max activation, %; 410,000 compounds, 0.58% hits; in the data active = max activation above about 30%
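Agonist mode: compounds and dopamine controls were applied to plated cells for 90 min at 37 degrees C after an overnight attachment at 1500 cells/well. Luminescent read-out followed 30 - 60 minutes at room temperature with DiscoveRx detection reagent.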
TGFb inhibitor: TGF-b pathway inhibition. HepG2 CAGA-GFP TGF-b/SMAD3 reporter, GFP fluorescence, 18 h; TGF-beta stimulated, 500 pg/mL final. 410,000 compounds, 1.2% hits. Potency, µM (top dose mostly 46.1 µM), actives largely listed as inhibitors. AID 588855; note: nearly all actives have a fitted effect of over 65% in size
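GFP signal (ex488/em500-530) from TGF-beta-stimulated HEPG2 CAGA-GFP cells, 500 pg/mL final, 18 h at 37 degrees C in DMEM plus 1% FBS, normalized to unstimulated and DMSO-stimulated controls.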
TGFb CAGA inh: confirmation of TGF-b signaling inhibitors in HepG2 reporter cells; shares compounds with TGFb inhibitor; HepG2 CAGA-GFP TGF-b reporter, GFP fluorescence, 18 h; cells stimulated with TGF-beta, 500 pg/mL; Potency, µM (doses to about 46.1 µM), hits mostly inhibitors; 1,600 compounds, 63% hits; AID 720534; note: nearly all actives have a fitted effect of over 65% in size
HepG2 tox-2: HepG2 cytotoxicity, TGF-b inhibitor counterscreen. 1,600 compounds, 27% hits. shares compounds with TGFb inhibitor. HepG2 CAGA-GFP viability, ATP luminescence, 18 h; cells stimulated with TGF-beta, 500 pg/mL. AID 720535. Potency, µM (titrated, usually from 46.1 µM), actives largely listed as inhibitors; note: nearly all actives have a fitted effect of over 70% in size
CCL64 TGFb inh: blocks TGF-b signaling in CCL64 reporter cells | shares compounds with TGFb inhibitor | CCL64 CAGA-GFP reporter, TGF-b stimulated, GFP fluorescence, 18 h | Potency, µM (highest dose often 46.1 µM), most hits filed as inhibitors | 1,600 compounds, 41% hits; note: nearly all actives have a fitted effect of over 65% in size
TGFb COP inh: validation of TGF-b inhibitors in HepG2 COP promoter reporter; shares compounds with TGFb inhibitor; HepG2 COP-GFP TGF-b reporter, GFP fluorescence, 18 h; cells stimulated by added recombinant TGF-beta; AID 720537; Potency, µM (top dose mostly 46.1 µM), hits mostly inhibitors; 1,600 compounds, 3% hits; note: nearly all actives have a fitted effect of over 70% in size
A number is an active result; – = inactive; ? = inconclusive; · = not tested or not shown; [ ] = another dose, or the depositor's remark. Only some compounds are listed: those with a hit (about 4.8% of all), similar ones and a draw of the others. Unless noted, calls come from the whole dose curve; as a rule, active = well fitted curve in the direction sought with a large enough effect; inconclusive = small, poorly fitted or top-dose-only effect, or another doubt; inactive = no such curve, though single readings can be large; an effect the other way counts as inactive or inconclusive.

SMILES	DRD3 antagonist	ATXN2 expr inh	S2 tox	HepG2 tox-1	DRD3 agonist	TGFb inhibitor	TGFb CAGA inh	HepG2 tox-2	CCL64 TGFb inh	TGFb COP inh
Cn1cc(C=CC(=O)c2cccc(F)c2)cc1C=CC(=O)NO	·	–	·	·	·	·	·	·	·	·
COC(=O)c1cc2occc2n1Cc1ccc(F)cc1Cl	·	–	–	–	–	–	·	·	·	·
CCOC(=O)C1=CCC(c2ccc(C)cc2)N(S(=O)(=O)c2ccc(C)cc2)C1 (configuration not stated)	–	–	–	–	–	?	·	·	·	·
Cn1cnc([N+](=O)[O-])c1Sc1nc(N)nc2c1ncn2C1OC(CO)C(O)C1O (configuration not stated)	–	–	?	–	–	2µM	2.9µM	0.92µM	–	–
CCOC(=O)c1ccc(NC(=O)CSc2nccn2Cc2ccc(OC)cc2)cc1	·	·	·	–	–	?	·	·	·	·
Cc1cc(S(=O)(=O)N2CCN(CC(=O)NCCc3cccs3)CC2)ccc1Br	–	–	–	–	–	11µM	?	–	–	–
O=C(CCS(=O)(=O)c1ccccc1)Nc1nc2ccc(F)cc2s1	?	–	–	–	–	3.5µM	1.2µM	–	10µM	–
Cc1ccc(NC(=O)CN(C)C(=O)c2cc(-c3ccccc3)nn2-c2ccccc2)cc1	–	–	–	–	–	11µM	18µM	–	16µM	–
Cc1ccc(C)c(C(=O)NCCN(C)C)c1	–	–	–	–	–	–	·	·	·	·
CC=Cc1cc2c(c(=O)o1)C(=O)C(O)C(C)O2 (configuration not stated)	?	?	·	–	–	11µM	5.2µM	21µM	?	–
CCOC(=O)c1c(Nc2ccc(OCC)cc2)nnc(-c2ccccc2)c1-c1ccccc1	·	–	–	–	–	–	·	·	·	·
CCOc1ccc(Cl)cc1-c1cc(C(=O)NCc2cc(C(F)(F)F)cc(C(F)(F)F)c2)[nH]n1	–	?	?	–	–	16µM	16µM	?	?	–
Cc1ccc(OCC(O)CN2CCOCC2)cc1 (configuration not stated)	–	·	?	–	–	–	·	·	·	·
COc1ccccc1C(=O)N[C@@H]1c2ccccc2C2(CCN(Cc3cccnc3)CC2)[C@H]1O	·	·	–	·	·	·	·	·	·	·
COc1ccc(OC)c(CNc2nc3ccccc3n2CCN2CCCCC2)c1	?	?	?	–	–	–	·	·	·	·
COc1ccc(OC)c2sc(NC(=O)CCS(=O)(=O)c3ccccc3)nc12	–	–	?	–	–	?	2.3µM	16µM	4.6µM	–
CCCOc1ccc(F)cc1-c1cc(C(=O)Nc2ccc(C)c(NS(C)(=O)=O)c2)[nH]n1	–	–	–	–	–	18µM	?	?	23µM	–
Cc1cc(C)cc(NC(=O)C2CCN(C(=O)c3cnn(-c4ccccc4)c3-n3cccc3)CC2)c1	·	?	?	–	–	?	·	·	·	·
COc1cc(-c2nc(C)cnc2C)cc2c1OCCN(C(=O)Cc1cc(OC)c(OC)c(OC)c1)C2	·	·	–	·	·	·	·	·	·	·
O=C1C[C@H]2C=CCc3cccc(c32)CN1Cc1cccc(F)c1	·	·	·	–	·	–	·	·	·	·
COc1ccc(-c2cc(N)n(S(=O)(=O)c3c(F)c(F)c(F)c(F)c3F)n2)cc1OC	-56	7.9µM	10µM	8.9µM	–	4µM	2.6µM	8.2µM	2.9µM	?
COc1ccc(C(NC(=O)C(C)C)c2ccc3cccnc3c2O)cc1 (configuration not stated)	–	3.2µM	–	–	–	4.5µM	–	?	7.3µM	–
Cc1cc(C(=O)N2CCN(C(c3ccccc3)c3ccccc3)CC2)no1	–	–	–	–	–	–	·	·	·	·
O=C(c1ccc(Br)cc1)N(Cc1nc2ccccc2c(=O)[nH]1)C1CCCC1	–	–	–	–	–	11µM	23µM	–	–	–
CCC(=O)Nc1cc(SCCO)cc([N+](=O)[O-])c1	–	–	–	–	–	–	·	·	·	·
SMILES	DRD3 antagonist	ATXN2 expr inh	S2 tox	HepG2 tox-1	DRD3 agonist	TGFb inhibitor	TGFb CAGA inh	HepG2 tox-2	CCL64 TGFb inh	TGFb COP inh
Cc1cc(Nc2nc3ccccc3[nH]c2=O)n(-c2ccccc2)n1	–	–	–	–	–	10µM	8.2µM	–	12µM	–
c1ccc2c(c1)nc(NCc1ccc3c(c1)OCO3)n2CCN1CCOCC1	–	–	–	–	–	–	·	·	·	·
O=CNc1cc(-c2ccoc2)cn2c(-c3ccc(F)cc3)cnc12	?	–	–	–	–	10µM	?	–	?	–
Cc1cccc(OCCCCNCc2ccccc2)c1	?	–	–	–	–	–	·	·	·	·
CCOc1ccccc1CNC(=O)C1CCN(S(=O)(=O)c2ccc3c(ccn3C)c2)CC1	·	–	–	–	–	–	·	·	·	·
CCC(CC)C(=O)N1CCc2cc(OC)c(OC)cc2C1COc1ccc2c(C)cc(=O)oc2c1 (configuration not stated)	·	–	–	–	–	?	·	·	·	·
Oc1c(Cl)cc(CN2CCOCC2)c2cccnc12	?	·	?	–	–	2.5µM	?	?	?	–
Cc1ccc(NC(=O)Nc2nnc(-c3ccncc3)s2)cc1C	–	–	–	–	–	7.9µM	9.2µM	?	?	–
O=[N+]([O-])c1ccc(N2CCN(Cc3ccccc3)CC2)nc1	–	–[11.3 µM]	–	–	–	–	·	·	·	·
Cc1cccc2sc(N(CCN(C)C)C(=O)c3ccc4c(c3)OCCO4)nc12	·	·	·	–	–	–	·	·	·	·

Source: PubChem (National Center for Advancing Translational Sciences (NCATS))
